# Assay outcomes as filed in PubChem.
# AmpC inh detg = AmpC beta-lactamase inhibition with detergent present; AmpC hydrolysis of nitrocefin, absorbance 480 nm, 0.01% Triton; AID 485294; 0.041% of 370,000 active; Potency, µM (doses to about 114 µM), without a hit: at the top dose activity change, negative = inhibition, actives largely listed as inhibitors;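 further: potency means the concentration at half of the fitted maximal effect; 0% = no-compound wells and -100% = no-enzyme wells; nearly all actives have a fitted effect of over 25% in size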
# Target sequence (P00811 whole entry, looked up): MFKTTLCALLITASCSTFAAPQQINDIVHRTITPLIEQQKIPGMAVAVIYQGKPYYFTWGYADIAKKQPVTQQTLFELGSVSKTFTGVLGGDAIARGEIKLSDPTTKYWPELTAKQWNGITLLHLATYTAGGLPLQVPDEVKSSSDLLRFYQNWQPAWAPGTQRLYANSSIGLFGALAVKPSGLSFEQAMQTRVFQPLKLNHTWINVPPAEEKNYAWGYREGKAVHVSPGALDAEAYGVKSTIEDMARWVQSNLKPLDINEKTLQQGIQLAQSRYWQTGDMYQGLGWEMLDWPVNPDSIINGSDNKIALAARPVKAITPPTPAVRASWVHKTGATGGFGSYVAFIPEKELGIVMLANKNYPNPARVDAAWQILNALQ
#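 AmpC (5.3 nM in the dispensed reagent) in 20 mM phosphate pH 7.0 with 0.01% (detergent screen) or 0.0001% Triton X-100 was preincubated with compounds for 15 min at room temperature. Nitrocefin was then added from an 800 uM solution, and hydrolysis was followed at 480 nm.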
# HCV inhibitor = HCV inhibition; Huh7.5.1 HCVcc-Cre infection, luciferase reporter, 44 h; Potency, µM (top dose mostly 41.8 µM), for the others: at the highest dose activity change, negative = inhibition, usual class: inhibitors; 3.4% of 340,000 active; further: potency means the concentration at half of the fitted maximal effect
#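 Cells (1,000/well) were plated 4 h before compound, then infected with HCVcc-Cre virus (~0.5 moi). After 44 h further culture, infection was read as luciferase luminescence following a 15 min substrate incubation at room temperature.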
# FMDV inh = foot and mouth disease virus antiviral activity; Potency, µM (doses to about 57.9 µM), inactives show at the top dose activity change, negative = inhibition, most hits filed as inhibitors; FMDV antiviral cell-based qHTS; 1.2% of 410,000 active; calls by dose curve; tested in HEK293T cells; further: read-out not given here; potency means the concentration at half of the fitted maximal effect; nearly all actives have a fitted effect of over 45% in size
# AmpC inh no detg = blocks E. coli AmpC beta-lactamase in detergent-free assay | P00811 | AmpC nitrocefin hydrolysis, absorbance 480 nm, 0.0001% Triton | Potency, µM (doses to about 57.1 µM), without a hit: at the top dose activity change, negative = inhibition, actives largely listed as inhibitors | 0.52% of 330,000 active | AID 485341;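 further: potency means the concentration at half of the fitted maximal effect; plate controls were no compound for no effect and no enzyme for full effect; nearly all actives have a fitted effect of over 20% in size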
#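 AmpC (5.3 nM in the dispensed reagent) in 20 mM phosphate pH 7.0 with 0.01% (detergent screen) or 0.0001% Triton X-100 was preincubated with compounds for 15 min at room temperature. Nitrocefin was then added from an 800 uM solution, and hydrolysis was followed at 480 nm.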
# HCMV inh = blocks human cytomegalovirus replication; HFF cells, HCMV-luciferase reporter, 72 h; active compounds read low; activity change, negative = inhibition, % at 57.5 µM; 4.5% of 410,000 active; in the data active means activity change below about -60%; inconclusive means no clear call, values can overlap the other calls; inactive means above about -39%
#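 After 16 h attachment at 37C, HFF cells received test compound and HCMV-luciferase (1 PFU/cell); reporter luminescence read 72 h later, data normalized against buffer-only and known inhibitor Salinomycin.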
# Numbers without * were called inactive; ? = inconclusive; / = no result given; + = active, no number; [ ] = another dose, or the depositor's remark. Most compounds without a hit are left out; they make up all but 7.3% or so of the library. Unless noted, the call rests on the fitted dose curve; in most records, active means well fitted curve in the direction sought with a large enough effect; inconclusive means small, poorly fitted or top-dose-only effect, or another doubt; inactive means no such curve, though single readings can be large; an effect the other way counts as inactive or inconclusive. Unless noted, on the % scale 0 is the no-effect control and ±100 the full control effect.
SMILES,AmpC inh detg,HCV inhibitor,FMDV inh,AmpC inh no detg,HCMV inh
CCNS(=O)(=O)c1ccc(NC(=O)Nc2cc(C)ccc2OC)cc1,2%,13µM*,5%,11µM*,-15
CS(=O)(=O)N1CCN(c2ccc(NC(=S)NC(=O)c3ccccc3[N+](=O)[O-])cc2)CC1,-3%,13µM*,?,-25%,-30
O=C1NC(=O)N(Cc2ccccc2)C(=O)/C1=C/C=C/c1ccco1,-6%,?,13µM*,?,0
NNC(=O)c1nc(-c2ccccc2)cc(-c2ccccc2)n1,?,14%,-4%,-3%,-63*
COc1cc(S(=O)(=O)NCCc2c(C)[nH]c3ccccc23)c(C)cc1C,0%,/,34%,/,-103*
Cc1ccccc1OCC(=O)Nc1cccc(C(=O)O)c1,-12%,1%,4µM*,3%[2.29 µM],-20
COc1ccc(Cl)cc1-c1cc(C(=O)NCc2ccccc2)[nH]n1,/,/,-6%,/,82
O=C(O)c1ccccc1NSc1ccccc1[N+](=O)[O-],-8%,1%,14%,-23%,21
CN(Cc1ccccc1)C(=O)COC(=O)C1CCN(S(=O)(=O)c2ccc(Cl)c(C(F)(F)F)c2)CC1,?,-2%[8.37 µM],-21%,35%,-66*
Cc1ccccc1C(=O)N=c1c(C#N)cc2c(=O)n3cccc(C)c3nc2n1Cc1ccco1,-3%,/,/,-33%,/
CC1Sc2ccc(S(=O)(=O)CCC(=O)N3CCN(c4cccc(Cl)c4)CC3)cc2NC1=O (stereo unspecified),1%,?,25µM*,2%,-63*
C=C[C@H](Cc1ccccc1)N(Cc1ccccc1)S(=O)(=O)N(Cc1ccccc1)[C@H](C=C)Cc1ccccc1,/,-3%[8.37 µM],?,0%,-86*
Cc1cc(NC(c2ccc(Cl)cc2)c2ccc3cccnc3c2O)no1 (stereo unspecified),0%,2.5µM*,-19%,4.5µM*,-98*
O=C(C1COc2ccccc2O1)N1CCN(c2ccc([N+](=O)[O-])cc2)CC1 (stereo unspecified),/,22µM*,0%,-39%,-13
C[C@]12CCCC3=CC(=O)C=C[C@@]31Oc1ccccc1C(=O)C2,/,/,/,/,6
COc1ccc(-c2nnc(C3CCN(C(=O)c4ccccc4F)CC3)o2)cc1,-7%,/,?,/,-105*
CCOc1ccc(S(=O)(=O)N2CCCCC2)cc1NC(=O)Cc1cccs1,-8%,?,-4%,-20%,12
CC1CCC(C(C)C)C(OC(=O)C[n+]2cc(-c3ccc(Cl)cc3)n3c2CCCCC3)C1 (stereo unspecified),?,-17%,?,25%[11.4 µM],-97*
CSC1SCC2C(=O)N(C)C(C(C)C)C(=O)OCC(NC(=O)c3cnc4ccccc4n3)C(=O)NC(C)C(=O)N(C)C1C(=O)N(C)C(C(C)C)C(=O)OCC(NC(=O)c1cnc3ccccc3n1)C(=O)NC(C)C(=O)N2C (stereo unspecified),/,?,0%,/,-99*
COc1ccc(-n2cnnc2SCC(=O)Nc2cc(C(C)(C)C)nn2-c2ccccc2)cc1,-4%,-3%,0%,1%,-96*
CCCC(=O)N1CCCC1(C)C(=O)NCc1ccc(SC)cc1 (stereo unspecified),/,/,4%,/,-13
CCOC(=O)N1CCN(c2ccc(S(=O)(=O)N3CCOCC3)cc2[N+](=O)[O-])CC1,-13%,-6%,-16%,54%,-11
CCOc1ccc(C(=O)Nc2cc(C)ccn2)cc1,-3%,-11%,-88%,-10%,-65*
CC(C)c1ccccc1-n1c(SCC(=O)c2ccc3c(c2)NC(=O)CO3)nc2ccccc2c1=O,-1%,13µM*,?,?,-30
Cn1c(N2CCOCC2)c(/C=N/O)c2ccccc21,-2%,7%,-22%,-4%,-10
SMILES,AmpC inh detg,HCV inhibitor,FMDV inh,AmpC inh no detg,HCMV inh
O=C(NCCS(=O)(=O)N1CCN(C(=O)c2ccco2)CC1)c1ccccc1,/,/,0%,/,-79*
Cc1ccc([C@H]2C[C@H](O)[C@@H](n3cc(COC(=O)c4ccccc4)nn3)CN2Cc2cccs2)cc1,/,/,-12%,/,9
Cc1nn(-c2ccccc2)c(C)c1/C=N/NC(=O)c1cc(-c2cccs2)[nH]n1,?,?,?,-4%,-89*
C[n+]1ccc2[nH]c3ccccc3c2c1,/,/,-4%,/,-12
Cc1scc(C(=O)N/N=C/c2ccco2)c1C,-3%,1%,44%,-12%,13
Cc1ccc(C(=O)c2ccc(C)cc2)cc1,-5%,-7%,24%,-15%,5
O=C(CN1C(=O)COc2ccc(Cl)cc21)N1CCCCC1,-13%,19%,22%,-5%,?
CC(=O)c1ccc(N(CC(=O)NC2CCCCC2)C(=O)CNC(=O)c2ccco2)cc1,-3%,11%,-4%,4%,14
CCN(CC)CCOC(=O)c1ccc(NC(=O)c2cn(-c3ccccc3)nc2-c2cccs2)cc1,?,7.9µM*,0%,-30%[11.4 µM],57
CC(C)OC(=O)CSc1nnc(CNc2cccc(Cl)c2)n1C,-8%,13%,-27%,-31%,73
Nc1ccc(N2CCCCCC2)cc1,-7%,/,/,-15%,/
CC/C(=N\NC(=S)Nc1cc(C)ccc1C)c1ccc(OC(F)F)cc1,2%,13µM*,-7%,-24%,-26
Cc1cccc(CNc2nc3cnc(-c4cccc(F)c4)cc3n2C)c1,/,/,/,/,17
CN=C(c1ccc(C)cc1)n1c(=S)nc(-c2ccc(C)cc2)n(C)c1=S,-5%,-9%,-6%,-8%,15
CCCCOC(=O)c1ccc(NC(=O)c2cc(-c3cccs3)on2)cc1,-1%,/,17%,/,10
CN(C)c1ncc2nc(-c3cc(F)cc(F)c3)c(=O)n(C3CC3)c2n1,/,/,-9%,/,/
COc1ccc(S(=O)(=O)c2cn(Cc3ccccc3)c3cc(N4CCCC4)c(F)cc3c2=O)cc1,19%,/,-4%,/,8
N#Cc1ccc(N2CCCNCC2)nc1,-5%,-6%,-3%,-1%,-4
CCCN1C2CCCC1CC(NC(=O)Nc1cccc(C(C)=O)c1)C2 (stereo unspecified),-14%,2.8µM*,7%,-16%,41
N=c1c(C(=O)NCc2ccccc2)cc2c(=O)n3ccccc3nc2n1Cc1ccco1,?,7.9µM*,-28%,35%,26
COc1ccc(C)cc1NC(=O)NC1CCCCCCC1,3%,-6%,13%,22µM*,?
CC1(C(=O)Nc2ccc(Cl)c(C(F)(F)F)c2)Cc2c(-c3ccc(C(N)=O)cc3)ccnc2O1 (stereo unspecified),/,/,?,/,-62*
O=C(CSc1nnc(Cc2ccccc2)o1)c1ccccc1,-10%,-9%,29%,-13%,-16
